Test results: PubChem BioAssay (NCATS)
Where “and” joins values, the source holds several entries; their conditions need not be identical. Equal entries are not always repeated. Inconclusive results are not listed. Unmarked numbers belong to inactive results. Calls of active or inactive are those of the source. The call rests on the fitted dose curve; in most records, active means well fitted curve in the direction sought with a large enough effect; inconclusive means small, poorly fitted or top-dose-only effect, or another doubt; inactive means no such curve, though single readings can be large or run the other way.

test: qHTS Assay for Identifying Gametocytocidal Compounds (AID 743244);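 on max response: actives lower the fluorescent signal which means gametocytes are killed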; conditions: P. falciparum 3D7 stage III-V gametocytes, alamarBlue, 72 h; max response: stronger effect = lower value
Method in brief: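 Stage III–V gametocytes of P. falciparum 3D7 were seeded at 20,000 cells/well onto pre-dispensed compounds. After 72 h, 37 °C, 5% CO2, alamarBlue was added for another 24 h.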
On the % scale 0 is the no-effect control and ±100 the full control effect; potency means the concentration at half of the fitted maximal effect.

In the case of `CC[C@@H](C(=O)[C@@H](C)[C@@H](O)[C@H](C)CCc1ccc(C)c(O)c1C(=O)O)[C@H]1O[C@](CC)([C@H]2CC[C@](O)(CC)[C@H](C)O2)C[C@@H]1C`, the Potency is reported as 7.08 µM (active).
In the case of `OCC(S)CS` (stereo unspecified), the Potency is reported as 3.98 µM (active).
With `CO[C@H]1C=CO[C@@]2(C)Oc3c(C)c(O)c4c(O)c(c(/C=N/N5CCN(C6CCCC6)CC5)c(O)c4c3C2=O)NC(=O)/C(C)=C\C=C[C@H](C)[C@H](O)[C@@H](C)[C@@H](O)[C@@H](C)[C@H](OC(C)=O)[C@@H]1C` the Potency was 10 µM (active).
With `C=C(NC(=O)C(=C)NC(=O)c1csc(C2=N[C@@H]3c4csc(n4)[C@H]4NC(=O)c5csc(n5)[C@H]([C@](C)(O)[C@@H](C)O)NC(=O)[C@H]5CSC(=N5)C(=CC)NC(=O)C([C@@H](C)O)NC(=O)c5csc(n5)[C@]3(CC2)NC(=O)[C@H](C)NC(=O)C(=C)NC(=O)[C@H](C)NC(=O)C([C@@H](C)CC)NC2C=Cc3c([C@H](C)O)cc(nc3C2O)C(=O)O[C@@H]4C)n1)C(N)=O` (stereo partly specified) the Potency was 11.2 µM (active).
In the case of `CO[C@@H]1[C@@H](O[C@@H]2O[C@H](C)[C@@H](O[C@H]3C[C@@](C)(O)[C@@H](OC(=O)CC(C)C)[C@H](C)O3)[C@H](N(C)C)[C@H]2O)[C@@H](CC=O)C[C@@H](C)C(=O)/C=C/C2OC2C[C@@H](C)OC(=O)C[C@H]1OC(C)=O` (stereo partly specified), the Potency is reported as 10 µM (active).
In the case of `CCCCCCCCCCCCCC[n+]1ccc(C)cc1`, the Potency is reported as 7.94 µM (active).
In the case of `CCNC(=O)[C@@H]1CCCN1C(=O)[C@H](CCCN=C(N)N)NC(=O)[C@H](CC(C)C)NC(=O)[C@@H](Cc1c[nH]c2ccccc12)NC(=O)[C@H](Cc1ccc(O)cc1)NC(=O)[C@H](CO)NC(=O)[C@H](Cc1c[nH]c2ccccc12)NC(=O)[C@H](Cc1cnc[nH]1)NC(=O)[C@@H]1CCC(=O)N1`, the Potency is reported as 6.31 µM (active).

Going from `C=CCSSSCC=C` to `CC[N+](CC)(CC)CCC(O)(c1ccccc1)C1CCCCC1` (stereo unspecified), the max response rises from -8.99% to 4.48%.

Going from `O=C(Nc1cccc(C(F)(F)F)c1)c1cc(Br)cc(Br)c1O` to `O=C(O)c1cc(=O)c2c3nc4ccccc4oc-3cc(=O)c2[nH]1`, the max response falls from -2.44% to -14.4%.

First: CC1(C)S[C@@H]2[C@H](NC(=O)[C@@H](NC(=O)N3CCNC3=O)c3ccccc3)C(=O)N2[C@H]1C(=O)O
Second: CC(Oc1ccccc1)C(=O)N[C@@H]1C(=O)N2[C@@H]1SC(C)(C)[C@@H]2C(=O)O (stereo partly specified)
The max response of the first is lower: 5.13% for the first, 15.7% for the second.

Going from `CC1=C(/C=C/C(C)=C/C=C/C(C)=C/C=C/C=C(C)/C=C/C=C(C)/C=C/C2=C(C)C(=O)CCC2(C)C)C(C)(C)CCC1=O` to `CC1=C(/C=C/C(C)=C/C=C/C(C)=C/C=C/C=C(C)/C=C/C=C(C)/C=C/C2=C(C)CCCC2(C)C)C(C)(C)CCC1`, the max response falls from 6.31% to -12%.

First: CNc1cc(OC)c(C(=O)N[C@H]2CCN(Cc3ccccc3)[C@H]2C)cc1Cl
Second: COCC(=O)Nc1cc(Sc2ccccc2)ccc1N=C(NC(=O)OC)NC(=O)OC
The max response of the first is lower: -16.8% for the first, -1.05% for the second.

First: CC1(C)O[C@@H]2C[C@H]3[C@@H]4CCC5=CC(=O)C=C[C@]5(C)[C@H]4[C@@H](O)C[C@]3(C)[C@]2(C(=O)CO)O1
Second: CCOC(=O)O[C@]1(C(=O)COC(=O)CC)CC[C@H]2[C@@H]3CCC4=CC(=O)C=C[C@]4(C)[C@H]3[C@@H](O)C[C@@]21C
The max response of the first is lower: -15.3% for the first, 11.8% for the second.

Compared with `CCC(=O)O[C@@H]1CC(=O)O[C@H](C)C/C=C/C=C/[C@H](O)[C@H](C)C[C@H](CC=O)[C@H](O[C@@H]2O[C@H](C)[C@@H](O[C@H]3C[C@@](C)(O)[C@@H](OC(=O)CC)[C@H](C)O3)[C@H](N(C)C)[C@H]2O)[C@H]1OC`, `CCC(=O)OCC(=O)[C@@]1(OC(=O)CC)[C@H](C)C[C@H]2[C@H]3[C@H]([C@@H](O)C[C@@]21C)[C@@]1(C)C=CC(=O)C=C1C[C@H]3Cl` is lower in max response: 4.15% for the first, -4.51% for the second.

Going from `OC[C@H]1O[C@@H](OCCc2ccc(O)cc2)[C@H](O)[C@@H](O)[C@@H]1O` to `O=C(COc1ccc(Cl)cc1)OCCNC12CC3CC(CC(C3)C1)C2`, the max response falls from 2.01% to -2.86%.

First: Nc1nc(N)c2nc(CNc3ccc(C(=O)N[C@@H](CCC(=O)O)C(=O)O)cc3)cnc2n1
Second: CO/N=C(\C(=O)N[C@@H]1C(=O)N2C(C(=O)O)=C(CSc3cnns3)CS[C@H]12)c1csc(N)n1
The max response of the first is higher: 13.9% for the first, 2.82% for the second.

Going from `CCC(=O)NS(=O)(=O)c1ccc(-c2c(-c3ccccc3)noc2C)cc1` to `O=S(=O)(O)c1ccc2c(N=Nc3ccc(S(=O)(=O)O)c4ccccc34)c(O)c(S(=O)(=O)O)cc2c1`, the max response falls from 39.9% to 11.5%.

First: CCCCC(C)(O)C/C=C/[C@H]1[C@H](O)CC(=O)[C@@H]1CCCCCCC(=O)OC (stereo partly specified)
Second: CCCCCCCCCCCCCCCC(=O)OCC(COC(=O)CCCCCCCCCCCCCCC)OC(=O)CCCCCCCCCCCCCCC
The max response of the first is lower: -1.16% for the first, 4.37% for the second.

Compared with `O=C(O)C1CCCN1` (stereo unspecified), `C[C@]12CCC(=O)C=C1CC[C@@H]1[C@@H]2[C@@H](O)C[C@@]2(C)[C@H]1CC[C@]2(O)C(=O)COP(=O)(O)O` is lower in max response: 5.42% for the first, -12.2% for the second.

Going from `COC(=O)C1=C(C#N)NC(C)=C(C(=O)OC(C)C)C1c1cccc([N+](=O)[O-])c1` (stereo unspecified) to `CC[C@@]1(O)C(=O)OCc2c1cc1n(c2=O)Cc2cc3c([N+](=O)[O-])cccc3nc2-1`, the max response falls from 13.2% to 2.02%.

Going from `C[C@@H]1C[C@H]2[C@@H]3CCC4=CC(=O)C=C[C@]4(C)[C@@]3(F)[C@@H](O)C[C@]2(C)[C@@]1(O)C(=O)COP(=O)(O)O` to `O=C1CSC2(CCN(CCCN3c4ccccc4Sc4ccc(Cl)cc43)CC2)N1`, the max response falls from 10.9% to -3.9%.

For `CC[C@H]1OC(=O)[C@H](C)[C@@H](O[C@H]2C[C@@](C)(OC)[C@@H](O)[C@H](C)O2)[C@H](C)[C@@H](O[C@@H]2O[C@H](C)C[C@H](N(C)C)[C@H]2O)[C@](C)(O)C[C@@H](C)/C(=N\OCOCCOC)[C@H](C)[C@@H](O)[C@]1(C)O`, the max response was -7.41% and 9.46%.
